Experimental data published in PubChem BioAssay (Tox21).
Results filed as inconclusive are left out. Where a call stands in place of a potency, no number is given. A number with no mark means an inactive call. The source made the active and inactive calls. Calls follow the shape of the dose curve; as a rule, active = well fitted activation curve with a large enough effect in the repeat runs; inconclusive = weak or mixed curves; inactive = flat fitted curve, though single readings scatter.

Assay: A CellTox Green Cytotoxicity Assay to monitor cytotoxicity in HEK293 cells - 16 hour (AID 1224888); also: nearly all actives have a fitted effect of over 35% in size
Details: CellTox Green fluorescence; series mostly up to 76.8 µM
Source text: National Center for Advancing Translational Sciences [NCATS]
NIH Chemical Genomics Center [NCGC]
U.S. Environmental Protection Agency [EPA]
National Institutes of Environmental Health Sciences [NIEHS]
National Toxicology Program [NTP]
Cell-based models are critical for drug discovery. Determining the natural cytotoxic effects resulting from test compounds is an essential research activity. A CellTox Green Cytotoxicity Assay to monitor cytotoxicity in real time of continues cell culture during 40 hours of the compound treatment was used to screen Tox21 10K library compounds in Hek293 cells. CellTox Green Cytotoxicity Assay is a nonlytic, homogeneous, biofluorescent method to measure cytotoxicity in cell culture after experimental manipulation. The assay system uses a proprietary asymmetric cyanine dye that is excluded from viable cells but preferentially stains the dead cell's DNA. […] Viable cells produce no appreciable increases in fluorescence. Therefore, the fluorescence signal produced by the binding interaction with dead cell DNA is proportional to cytotoxicity.
The mixture of Hek293 cell suspension and reagents were dispensed at 600cells/6 ul/well in 1536-well tissue culture treated black solid bottom plates using a Multidrop dispenser. After the assay plates were incubated at a 37 C/5% CO2 incubator for 5 hours, 23 nL of compounds dissolved in DMSO, positive and negative controls was transferred to the assay plate by a pintool work station. The plates were incubated at 37 C for 40 hours. The fluorescence intensity were measured at 0h, 8h, 16h, 24h, 32h and 40h time points using ViewLux plate reader during compound treatment.
Potency is read from the fitted curve at half-maximal effect.

SMILES	Potency	activity change
CCCCCCCCCCCCCC(=O)OCC	inactive	–
N[C@H]1C(O)O[C@H](CO)[C@@H](O)[C@@H]1O (stereo not given in full)	inactive	–
CCN1CCN(C(=O)N[C@@H](C(=O)N[C@@H]2C(=O)N3[C@@H]2SC(C)(C)[C@H]3C(=O)O)c2ccccc2)C(=O)C1=O	inactive	–
CSC(=O)c1cccc2nnsc12	inactive	–
CC(CC(=O)Cl)CC(C)(C)C (stereo not given)	inactive	–
CC(C)c1cc(C(C)C)cc(C(C)C)c1	inactive	–
C/C=C/C(=O)CCCC	inactive	–
Cc1ccc(O)c([N+](=O)[O-])c1	inactive	–
COCCCOc1cc(C[C@@H](C[C@H](N)[C@@H](O)C[C@H](C(=O)NCC(C)(C)C(N)=O)C(C)C)C(C)C)ccc1OC	inactive	–
C=C(C)C(=O)OCCCC	inactive	–
CNCCc1ccccn1	inactive	–
N#Cc1ccccc1C#N	inactive	–
C/C=C(\C)C(=O)OC/C=C(\C)CCC=C(C)C	inactive	–
CCCCCCCCCCCCCCBr	inactive	–
COC(=O)c1c(C)cc(O)c(C)c1O	inactive	–
CC(C)CC(O)Cc1ccccc1 (stereo not given)	inactive	–
CC/C=C\CCOC(=O)c1ccccc1	inactive	–
CCCCN=C(N)N=C(N)N	inactive	–
COc1cnc(NS(=O)(=O)c2ccc(N)cc2)nc1	inactive	–
Cc1cc(C)c(N)c(Cl)c1	inactive	–

SMILES	Potency	activity change
Cc1ccc(Br)cc1	inactive	–
Cc1ccc(S(=O)(=O)NC(=O)NN2CC3CCCC3C2)cc1 (stereo not given)	inactive	–
COCc1nnc(-c2ccc[n+]([O-])c2)n1-c1c(Cl)c(Cl)cc2[nH]c(=O)c(=O)[nH]c12	inactive	–
C[C@@H]1NC(=O)[C@@H](N)CNC(=O)[C@H](C2CCNC(N)=N2)NC(=O)/C(=C/NC(N)=O)NC(=O)[C@H](CNC(=O)C[C@@H](N)CCCN)NC1=O (stereo not given in full)	–	17.5% [at 0.29 µM, stronger effect = higher value]
COC(=O)N/N=C/c1c[n+]([O-])c2ccccc2[n+]1[O-]	21.3 µM (active)	–
COC(=O)c1ccc(NC(C)=O)cc1OC	inactive	–
CCCCCCCCC1CO1 (stereo not given)	inactive	–
CCO[Si](CC(C)C)(OCC)OCC	inactive	–
CCCCCCCC(=O)N(C)C	inactive	–
C[C@@H]1CC[C@@]2(OC1)O[C@H]1C[C@H]3[C@@H]4CC[C@H]5C[C@@H](O)CC[C@]5(C)[C@H]4CC(=O)[C@]3(C)[C@H]1[C@@H]2C	–	-0.0716% [at 6.97 µM, stronger effect = higher value]
COc1ccccc1N1CCN(CC(O)COc2cc(OC)c(OC)c(OC)c2)CC1 (stereo not given)	inactive	–
CCCCCC(CC)OC(=O)CCCOc1ccc(Cl)cc1Cl (stereo not given)	inactive	–
CCCc1ncc(C(=O)O)s1	inactive	–
CCC(C)(C)C	inactive	–
COC(=O)c1ccc(C(=O)O)cc1	inactive	–
C=CCN1CCc2nc(N)sc2CC1	inactive	–
O=C[C@@H](O)[C@H](O)[C@H](O)CO	inactive	–
C=COCCCCO	inactive	–
Cc1cc(=O)oc2cc(O[C@@H]3SC[C@@H](O)[C@H](O)[C@H]3O)ccc12	inactive	–
CCCCC(CC)CCC(CC(C)C)OS(=O)(=O)O (stereo not given)	inactive	–
